Screening data as filed in PubChem.
ADAM10 inh: human ADAM10 inhibitors, primary screen, biochemical, QFRET, HTS; Disintegrin and metalloproteinase domain-containing protein 10 (Homo sapiens), O14672; recombinant ADAM10, EDANS/DABCYL FRET peptide cleavage, 3 h; inhibition, % at 7 µM; 370,000 tested, 0.62% active; AID 720582, 2013;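 active = inhibition above a per-campaign cutoff equal to the mean of compounds falling between control-based bounds plus 3 SD, cut at about 20% in these data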;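 note: 0% = DMSO wells while the 100% control is not disclosed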
ADAM17 inh: ADAM17 inhibitors, primary screen, biochemical, QFRET; inhibition, % at 6.95 µM; Disintegrin and metalloproteinase domain-containing protein 17 (Homo sapiens), P78536; recombinant ADAM17, EDANS/DABCYL FRET peptide cleavage; AID 720648, 2013; 370,000 tested, 0.83% active;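 active = inhibition above the mean of compounds lying between control limits plus 3 SD, set per campaign, cut at about 8.5% in these data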;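 note: 0% = DMSO-only wells as the low control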
PLC-gamma1 inh: PLC-gamma1 enzyme inhibitors, primary screen, biochemical, fluorescence, purified enzyme; fluorogenic substrate; inhibition, % at 12.2 µM; 370,000 tested, 0.84% active; AID 720700, 2013; in the data active = inhibition above about 9.5%
proKLK7 act: proKLK7 zymogen activators, primary screen, biochemical, fluorescence intensity; Kallikrein-7 (Homo sapiens), P49862; purified proKLK7, EDANS-DABCYL substrate fluorescence; 100% is mature enzyme control, 0% vehicle; activation, % at 7 µM; 370,000 tested, 0.9% active; AID 652039, 2013;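 active = activation above the mean of all tested compounds plus 3 SD, computed per campaign excluding outliers beyond control limits, cut at about 13% in these data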
PLCb3 inh: human PLC-beta3 inhibitors, primary screen, biochemical, fluorescence. 1-phosphatidylinositol 4,5-bisphosphate phosphodiesterase beta-3 (Homo sapiens), Q01970. inhibition, % at 12.2 µM. 370,000 tested, 0.18% active. Purified PLC-beta3, fluorogenic substrate; in the data active = inhibition above about 11%;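 note: 0% = median of compound wells on plate and 100% = full blocker control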
KLK7 act conf: proKLK7 zymogen activators, confirmation, biochemical, fluorescence intensity, triplicate | shares compounds with proKLK7 act | purified proKLK7, EDANS-DABCYL substrate fluorescence; scaled: vehicle 0, mature enzyme 100 | activation, % at 7 µM | 3,200 tested, 68% active | AID 686949, 2013;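 active = activation, as change over the incubation, above the mean of all tested compounds plus 3 SD, cut at about 13% in these data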
EDANS-DABCYL int: EDANS-DABCYL substrate optical interference, artefact control for kallikrein-7 zymogen activator project, biochemical, fluorescence intensity, high throughput. activation, % at 7 µM. 3,200 tested, 80% active. shares compounds with proKLK7 act. no enzyme, 4 h; solvent 0%, active enzyme control 100%;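 active = activation above the all-compound mean plus 3 SD, ignoring values outside control-based bounds, cut at about 4.8% in these data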;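 note: value is the 4 h activation minus the activation read at time zero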
EDANS interf: optically interferes with EDANS-DABCYL fluorescence, kallikrein-7 activator counter-screen | shares compounds with proKLK7 act | EDANS-DABCYL peptide fluorescence interference, no enzyme | EC50, µM | 250 tested, 20% active;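 active = compounds that raise the fluorescence signal in this interference counterscreen, with EC50 at or below 10 µM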;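 note: intact quenched peptide substrate alone read at 355 nm excitation and 520 nm emission; signal is fluorescence gain from T0 to T4 after four hours at room temperature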
Starred values were filed as active, the others as inactive; i = inactive; . = no result given. Compounds with a hit are over-represented: about 2.9% of the library has one in this group of screens.

SMILES	ADAM10 inh	ADAM17 inh	PLC-gamma1 inh	proKLK7 act	PLCb3 inh	KLK7 act conf	EDANS-DABCYL int	others
Cc1cccn2c(=O)c(/C=C(\C#N)C(N)=O)c(Oc3ccccc3)nc12	-117.5	-39.6	-59.7	15.3*	-89.8	-8.5	-8.6
O=C(CCn1c(=S)oc2ccccc21)Nc1cccc(F)c1	1.4	0.1	0.8	0.3	0.1	.	.
CCOC(=O)COc1ccc2c(c1)C(=O)CC(C)(C)O2	i	-423.2	i	18.5*	i	66.5*	67.0*
O=C(CCCCCN1C(=O)c2ccccc2C1=O)Oc1ccc2c3c(c(=O)oc2c1)CCC3	i	-304.3	-214.1	30.6*	-232.7	215.5*	146.3*
O=C(NC(CO)(CO)CO)c1coc(=O)c(Br)c1	-242.1	-58.5	-35.7	40.6*	-44.6	54.2*	53.6*
CC1(C)CC(=O)c2cc(OCC(=O)N3CCCCCC3)ccc2O1	i	i	i	25.6*	i	68.1*	74.9*
COC(=O)[C@]12C[C@H](CC(=O)NCc3cccc4ccccc34)C(=O)N(Cc3ccc(Cl)cc3Cl)C1=C[C@H](C1CCCC1)O[C@@H]2C	-1.9	-8.4	-1.1	0.7	-0.5	.	.
CC1(C(=O)Nc2ccccc2)CCN1C(=O)Cc1ccc(-c2ccccc2)cc1 (stereo not given)	-5.8	3.6	1.9	-0.1	3.5	.	.
COc1cc(Cn2c3ccc(NC(=O)CCc4ccc(O)cc4)cc3c(=O)n2C)ccc1F	i	-316.3	-194.4	13.0*	-278.1	5.0	10.4*
CNC(=S)NNC(=O)c1sc2cc(C(F)(F)F)cnc2c1-c1cccnc1	-417.2	-140.0	-84.5	13.8*	-107.5	15.7*	22.0*
Cc1nn2c(c1-c1ccccc1)NC1=C(C(=O)CCC1)C2c1ccccc1 (stereo not given)	i	-494.5	i	30.1*	i	62.6*	74.2*
COc1ccc(NC(=O)c2cc(F)c(F)cc2Cl)cc1Cl	8.4	1.3	6.0	-0.1	-6.0	.	.
O=C(NCCc1ccccc1)c1coc(=O)c(Br)c1	-430.9	-195.1	-121.2	13.5*	-153.8	32.1*	25.9*	EDANS interf=i
COc1ccc(NC(=O)CN(C)S(=O)(=O)c2ccccc2)c([N+](=O)[O-])c1	-3.1	1.4	3.5	0.5	2.0	.	.
CCOC(=O)/C(=C(/C)N)C1CC(=O)NC1=O (stereo not given)	-19.9	-8.4	-5.9	33.3*	-5.0	37.3*	37.5*
Cn1c(-c2ccccc2)cccc1=O	-2.2	-7.3	-2.1	0.2	-3.4	.	.
C[C@H]1C(c2ccc(F)cc2)=NN(c2ccccc2)[C@@H]1CO	i	-478.1	i	22.8*	i	-13.2	-26.4
COC(=O)CN1C(=O)C2(C(C#N)=C(N)Oc3n[nH]c(-c4cccs4)c32)c2ccccc21 (stereo not given)	-0.7	-2.5	4.4	-0.1	-5.8	.	.
CC1=C(C(=O)OC(C)C)C(c2cccnc2)C2=C(CC(C)(C)CC2=O)N1 (stereo not given)	i	-179.6	-299.4	6.5	-438.5	.	.
Cc1coc2c1c(C)cc1oc(=O)c(CC(=O)NCCCCCC(=O)O)c(C)c12	i	-354.8	i	18.4*	i	34.2*	28.5*	EDANS interf=>69.5
CC(C)C(NS(=O)(=O)c1cccs1)C(=O)N1CCC(C(N)=O)CC1 (stereo not given)	-10.4	-6.8	2.1	0.7	-7.3	.	.
Cc1cc(=O)oc2cc(OCC(=O)NCc3ccccn3)ccc12	-69.5	-23.4	-8.6	0.0	-5.7	.	.
CN(C(=O)c1cccnc1)c1nnc(-c2cnccn2)s1	-9.5	-6.6	-28.1	42.4*	-33.0	32.7*	34.4*
CCC1CCCCN1Cc1c(O)ccc2c(=O)c(-c3ccccc3OC)coc12 (stereo not given)	i	-481.0	i	34.6*	i	50.6*	71.1*
Nc1nc2cc3c(cc2cc1C(=O)NCc1cccnc1)OCO3	i	i	-400.6	18.1*	i	29.6*	36.4*
SMILES	ADAM10 inh	ADAM17 inh	PLC-gamma1 inh	proKLK7 act	PLCb3 inh	KLK7 act conf	EDANS-DABCYL int	others
Cc1cccc(NC2=NC3(CCCCC3)N=C(N)N2)c1C	-1.7	-9.3	-3.7	0.3	5.3	.	.
COc1ccc(NC(=O)CSc2nc(N)cc(=O)[nH]2)cc1S(=O)(=O)N1CCCCC1	-0.5	0.4	-0.2	-0.5	0.5	.	.
Nc1nc(Cl)cc(Oc2ccc([N+](=O)[O-])cc2)n1	6.5	-5.2	-1.0	-0.7	-8.0	.	.
C=CCN1CCN(C(=O)c2cc3c(s2)CCC(CC)C3)CC1 (stereo not given)	1.4	3.5	9.7*	0.3	1.1	.	.
O=[N+]([O-])c1ccccc1CNC1CCCCCC1	1.5	-0.8	2.0	0.3	2.9	.	.
Nc1c(-c2ccc(F)cc2)nc2ncccn12	-20.2	-6.8	-22.3	7.6	-23.6	.	.
COc1cc2c(cc1OC)CN(C(=O)NS(=O)(=O)c1ccc(C)cc1)CC2	-60.8	-17.4	-65.8	19.8*	-93.0	4.0	1.5
CSc1ccc(/C=C/C(=O)N2CCCN(C)CC2)cc1	-302.4	-102.6	-126.3	16.9*	-151.8	3.3	5.9*
CCCn1c(C)cc(C(=O)Cn2nnc3ccccc3c2=O)c1C	5.6	0.2	1.2	0.0	-4.1	.	.
COCCNC(=S)N/N=C/c1ccc([N+](=O)[O-])cc1	0.3	0.7	4.0	-0.1	-1.0	.	.
CC(C)(C)CC(C)(C)Nc1c(-c2ccc(O)cc2)nc2cnccn12	i	i	i	39.3*	i	-118.1	-104.3
CCc1cc2c(=O)c(-c3nc4ccccc4n3C)coc2c(CN2CCCCC2)c1O	-174.4	-67.7	-350.9	12.9*	-447.6	7.2	8.8*
CC12CCC(C(=O)Nc3ccccc3-n3cccc3)(CC1=O)C2(C)C (stereo not given)	-11.6	-4.1	-2.1	-0.6	1.6	.	.
Cc1cccc(Oc2nccc(C(F)(F)F)c2C(=O)Nc2ccc(F)cc2F)c1	5.2	2.2	6.6	-0.5	-0.7	.	.
Cc1ccc([C@H]2C[C@@H](n3cc(COC(=O)c4ccccc4)nn3)[C@H](O)CN2Cc2cccs2)cc1	-4.3	-3.4	0.9	0.4	1.2	.	.
CN(C(=O)c1ccncc1)c1nnc(-c2cnccn2)s1	-15.2	-4.0	-63.6	32.6*	-87.0	77.1*	82.2*
O=[n+]1cc(-c2cc3ccccc3o2)n([O-])c2c1CCCC2	-162.4	-45.1	-385.9	14.9*	i	12.4	17.8*
O=C(Nc1ccc(OC(F)(F)F)cc1)c1[nH]ncc1[N+](=O)[O-]	0.2	4.2	3.8	0.4	2.8	.	.
CCCn1c(SCC(=O)NC(=O)NCc2ccccc2)n[nH]c1=O	-6.9	-1.0	1.0	0.1	-2.5	.	.
